DT40 TDP1 CPT: DT40-hTDP1 cell growth loss with CPT; Potency, µM (doses to about 46.2 µM), hits mostly inhibitors; 12% of 420,000 active; chicken DT40 Tdp1-/-;hTDP1 cells + 20 nM CPT, ATP luminescence, 48 h; further: nearly all actives have a fitted effect of over 55% in size
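Chicken DT40 Tdp1-/- cells stably complemented with human TDP1 were seeded at 400 cells/well in medium containing 20 nM camptothecin, exposed to pin-transferred compounds, and grown at 37 °C for at least 48 hr. Viability was read as ATP luminescence.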
HT1080 IDH1KD tx: toxicity to HT-1080 IDH1 knockdown cells (counter line). HT-1080 IDH1 knockdown viability, ATP luminescence, 48 h. Potency, µM (top dose mostly 46.1 µM), usual class: cytotoxic. 2% of 360,000 active. AID 686971
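Using the IDH1-knockdown HT-1080 line run in the same batch and compound series as the NT line, viability after 48 h at 37 °C was determined by CellTiter-Glo luminescence and expressed as % activity.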
HT1080-NT tox: kills 2HG-producing HT-1080-NT fibrosarcoma cells. HT-1080-NT fibrosarcoma viability, CellTiter-Glo ATP luminescence, 48 h. Potency, µM (highest dose often 46.1 µM), actives largely listed as cytotoxic. 1.6% of 360,000 active. AID 686970;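 further: NT is the 2HG producing partner of a matched IDH1 knockdown line; nearly all actives have a fitted effect of over 55% in size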
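Luminescent CellTiter-Glo readout after 48 hours of compound exposure at 37 degrees C defined viability of HT-1080-NT cells. Activity was normalized to DMSO wells and cell-free media wells; concentration-response curves were fitted and assigned curve classes.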
DT40 TDP1 no CPT: qHTS for Inhibitors of human tyrosyl-DNA phosphodiesterase 1 (TDP1): qHTS in cells in absence of CPT; 15% of 420,000 active; Potency, µM (doses to about 46.2 µM), actives largely listed as inhibitors; DT40 Tdp1-/- hTDP1 cells, no CPT, ATP luminescence, 48 h; further: nearly all actives have a fitted effect of over 55% in size
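Readout: luminescence from CellTiter-Glo after 30 min in the dark at RT. Cells: DT40 Tdp1-/- with stable hTDP1, 400/well. Exposure: compounds alone, ≥48 hr, 37 °C.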
IL-1B inflam inh: blocks inflammasome-driven IL-1 beta release. THP-1 LPS/ATP IL-1B secretion, AlphaLISA, 16 h; active compounds read low. activity change, % at 57.5 µM. 4.7% of 360,000 active; in the data active means activity change below about -50%; inconclusive means mostly about -30% to -49%
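THP-1 cells pretreated 1 hr with compounds (up to 57.5 uM final), then stimulated with LPS (250 ng/mL final) plus ATP (1.25 mM final); secreted IL-1B measured by AlphaLISA after 16 hr, decreased signal indicating inhibition.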
Each line names hits and unclear results; the compound was inactive in the other large screens. Only some compounds are listed: those with a hit (about 19% of all), similar ones and a draw of the others. Unless noted, the call rests on the fitted dose curve; in most records, active means well fitted curve in the direction sought with a large enough effect; inconclusive means small, poorly fitted or top-dose-only effect, or another doubt; inactive means no such curve, though single readings can be large; an effect the other way counts as inactive or inconclusive.

CCC(=O)Nc1ccc2c(c1)Cc1cc([N+](=O)[O-])ccc1-2	DT40 TDP1 CPT inconclusive, DT40 TDP1 no CPT 6.5µM
FC(F)Oc1ccc(NC(=S)NC2CCCCCCC2)cc1	DT40 TDP1 CPT inconclusive, HT1080 IDH1KD tx inconclusive, HT1080-NT tox inconclusive, DT40 TDP1 no CPT inconclusive, IL-1B inflam inh -91
O=c1c(-c2cccc(F)c2)nc2cncnc2n1C1CC1	none (no result: HT1080 IDH1KD tx, HT1080-NT tox, IL-1B inflam inh)
CCOc1ccc(-c2noc(CCCC(=O)NC3CCCC3)n2)cc1OC	none
CN1CCN(c2ccccc2NC(=O)c2ccc(-c3cccc([N+](=O)[O-])c3)o2)CC1	DT40 TDP1 CPT inconclusive, DT40 TDP1 no CPT 15µM
NC(=O)NC(=O)COC(=O)c1ccc(OC(F)(F)F)cc1	none
CC(=O)NC(c1ccc(C(C)C)cc1)c1ccc2cccnc2c1O (stereo unspecified)	DT40 TDP1 CPT 2.6µM, HT1080 IDH1KD tx inconclusive, HT1080-NT tox inconclusive, DT40 TDP1 no CPT 1.3µM
COc1ccc(CNC(=O)Nc2cccs2)cc1OC	none
O=C1CCC[C@@H]2Cc3nc4ccccc4cc3[C@@H]3CCN1[C@H]23	none
CCC(=Cc1ccccc1OC)c1ccncc1	HT1080 IDH1KD tx inconclusive, DT40 TDP1 no CPT inconclusive
CCOC(=O)C(=CNc1ccc(O)c(C(=O)OC)c1)C(=O)OCC	DT40 TDP1 CPT inconclusive
COc1ccccc1CNC(=O)C[C@@H]1C[C@H]2c3cc(N(C)C)ccc3O[C@H]2[C@H](CO)O1	DT40 TDP1 no CPT inconclusive
CCC(C)c1ccccc1N1CC(C(=O)N2CCN(S(=O)(=O)c3ccccc3Br)CC2)CC1=O (stereo unspecified)	DT40 TDP1 no CPT inconclusive
Cc1ccccc1OCC(=O)Nc1ccc(N2CCN(C(=O)c3ccco3)CC2)cc1	DT40 TDP1 CPT inconclusive, HT1080-NT tox inconclusive, DT40 TDP1 no CPT 21µM, IL-1B inflam inh inconclusive
C=CCn1c2ccccc2c(=O)c2cc(C#CC3(O)CCCCC3)ccc21	DT40 TDP1 CPT 16µM, HT1080-NT tox inconclusive, DT40 TDP1 no CPT 18µM, IL-1B inflam inh -57
COC(=O)[C@]1(Cc2ccccc2)N[C@H](CN(C)C(=O)Nc2ccc(OC)cc2)[C@@H]2C(=O)N(Cc3ccccc3)C(=O)[C@@H]21	DT40 TDP1 CPT 18µM, DT40 TDP1 no CPT 8.2µM
CC(C)NC(=O)NC(=O)CSc1ccccc1F	none
CSCC[C@H](CO)NC(=O)[C@H]1O[C@@H](n2cnc3c(N)ncnc32)[C@H](O)[C@@H]1O	none
CN(C)c1nc(NCc2ccccc2)nc(N/N=C/c2ccc(Br)cc2)n1	none
COc1ccc(C(=O)Nc2ccccc2-c2nnn(CC(=O)N3CCOCC3)n2)cc1	DT40 TDP1 no CPT inconclusive
CC1(C)CC2CC(C)(CN2Cc2c(O)ccc3ccccc23)C1 (stereo unspecified)	DT40 TDP1 CPT inconclusive, DT40 TDP1 no CPT 13µM
CCOc1cccc2c1OC1(C)CC2NC(=O)N1c1cccc(C(=O)N2CCN(c3ccccn3)CC2)c1 (stereo unspecified)	IL-1B inflam inh -66
COCOCCn1cc(CN2CCS(=O)(=O)N(Cc3ccc(-c4ccc(OC)nc4)cc3)C(C(C)C)C2=O)nn1 (stereo unspecified)	DT40 TDP1 CPT 13µM, DT40 TDP1 no CPT 8.2µM
COc1ccc(C(=O)NC=C2C(=O)OC(C)(C)OC2=O)cc1	none
CC(Sc1ccc(Cl)cc1)C(=O)NCC(c1ccco1)N1CCCCC1 (stereo unspecified)	DT40 TDP1 CPT inconclusive, DT40 TDP1 no CPT inconclusive
CCn1ncc(CN2CCC(Oc3cc(C(=O)NC4CC4)ccc3OC)CC2)c1C	none
COc1ccc(OC2C(=O)N(Cc3ccc4c(c3)OCO4)C2c2cccs2)cc1 (stereo unspecified)	DT40 TDP1 CPT inconclusive, HT1080-NT tox inconclusive, DT40 TDP1 no CPT inconclusive, IL-1B inflam inh -81
O=C1OC(Nc2nc(-c3ccc(F)cc3)cs2)c2ccccc21 (stereo unspecified)	DT40 TDP1 CPT 15µM, HT1080 IDH1KD tx 23µM, HT1080-NT tox inconclusive, DT40 TDP1 no CPT 23µM, IL-1B inflam inh -92
Cc1ccc(C)c(N(C(=O)c2ccco2)C(C(=O)NC2CCCC2)c2ccco2)c1 (stereo unspecified)	none
Cc1cc(C)n(-c2nc(NCCCO)c3c4c(sc3n2)CCCC4)n1	DT40 TDP1 CPT 5.8µM, DT40 TDP1 no CPT 4.1µM
O=C1c2cccnc2C(=O)N1Cc1ccccc1	none
COc1cccc(-c2c(-c3ccccc3OC)ncn2Cc2cccc(-c3ccccc3)c2)c1	DT40 TDP1 CPT 8.2µM, HT1080 IDH1KD tx inconclusive, HT1080-NT tox inconclusive, DT40 TDP1 no CPT 12µM, IL-1B inflam inh inconclusive
COc1ccc(CCC(=O)Nc2cc(Cl)ccc2N2CCN(C)CC2)cc1	DT40 TDP1 CPT inconclusive, DT40 TDP1 no CPT inconclusive, IL-1B inflam inh inconclusive
COc1ccc(CCNC(=O)C(=O)NCC2CCCN2S(=O)(=O)c2cc(C)ccc2C)cc1 (stereo unspecified)	DT40 TDP1 CPT inconclusive, DT40 TDP1 no CPT inconclusive
O=C(Cn1c(=O)n(-c2cccc(Cl)c2)c(=O)c2sc3ccccc3c21)N1CCCC1	DT40 TDP1 CPT inconclusive, DT40 TDP1 no CPT 14.6µM (no result: HT1080 IDH1KD tx, HT1080-NT tox, IL-1B inflam inh)
C#CCNC(=O)C1=C[C@@H](c2ccc3c(c2)OCO3)C[C@@H](OCCCCO)O1	none
O=c1cc2oc3cc(O)c(O)cc3c(-c3ccccc3[N+](=O)[O-])c-2cc1O	DT40 TDP1 CPT 21µM, HT1080 IDH1KD tx 21µM, HT1080-NT tox 15µM, DT40 TDP1 no CPT 23µM
CN(C)S(=O)(=O)c1cccc(NC(=O)c2ccccc2SCC(=O)N2CCCC2)c1	DT40 TDP1 no CPT inconclusive
CCN(C(=O)CSc1ccccn1)C1CCCCC1	DT40 TDP1 CPT 10µM, DT40 TDP1 no CPT 15µM
CCc1nnc(NC(=O)CN2CCN(c3ccccc3F)CC2)s1	none
CC(CC(=O)Nc1ccc2c(c1)c(=O)n(C)n2Cc1ccc(F)cc1)c1ccccc1 (stereo unspecified)	DT40 TDP1 CPT 21µM, HT1080 IDH1KD tx inconclusive, HT1080-NT tox inconclusive, DT40 TDP1 no CPT 21µM
CC(C)C(=O)Nc1cc(C(F)(F)F)ccc1-n1ccnc1	none
Cc1cc(/C=C2\SC(=O)N(C)C2=O)c(C)n1-c1ccc(O)cc1	DT40 TDP1 CPT inconclusive, DT40 TDP1 no CPT 21µM
CCNC(=O)COC(=O)c1cc(S(=O)(=O)N2CCCc3ccccc32)ccc1Cl	IL-1B inflam inh -94
O=C(Nc1ccccc1N1CCOCC1)c1ccc([N+](=O)[O-])s1	DT40 TDP1 CPT 16µM, HT1080 IDH1KD tx inconclusive, HT1080-NT tox inconclusive, DT40 TDP1 no CPT 16µM
Cc1ccc(C(=O)NCC(=O)NCC(=O)OCC(=O)c2ccc([N+](=O)[O-])cc2)cc1	DT40 TDP1 CPT 23µM, DT40 TDP1 no CPT 23µM

Assay outcomes (PubChem)
